Laboratory results taken from PubChem BioAssay AID2018 (Sanford-Burnham Center for Chemical Genomics, 2009).
Screen size: about 1,200 compounds; about 600 (50%) were called active. Rule as the data show it: active = inhibition above about 42%; inactive = the rest. So high a share suggests a set chosen from earlier hits. The list shows a part of the results. Measured potencies and affinities stand elsewhere.

What follows are compounds tested against SUMO-conjugating enzyme UBC9 (Homo sapiens) (UniProt P63279) (assay: blockers of UBC9-mediated SUMO conjugation – biochemical, AlphaScreen, SUMOylation inhibitor project, confirmation (AID 2018)). Conditions: AlphaScreen in vitro SUMOylation assay; at 35 µM; stronger effect = higher value.
Sequence of SUMO-conjugating enzyme UBC9 (Homo sapiens) (P63279 whole entry, looked up): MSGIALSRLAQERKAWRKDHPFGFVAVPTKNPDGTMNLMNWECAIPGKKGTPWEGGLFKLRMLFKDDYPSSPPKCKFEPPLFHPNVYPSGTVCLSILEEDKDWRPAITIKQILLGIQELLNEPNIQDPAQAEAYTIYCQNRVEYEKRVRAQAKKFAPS

inhibition, active:
CC(C)c1ccc(NC(=O)C[n+]2ccn(C3=C([O-])c4ccccc4C3=O)c2)cc1 61.2%
Cc1ncc(CO)c(/C=N/NC(=O)c2cc(O)c(O)c(O)c2)c1O 99.6%
O=C(NCc1ccccc1)c1ccc2nc(-c3ccco3)c(-c3ccco3)nc2c1 65.7%
Oc1ccc2ccccc2c1C=NCc1cn2ccsc2n1 42.5%
O=[N+]([O-])c1ccc(C=Nc2cccc3ccccc23)s1 82.6%
Fc1cccc(Cl)c1C1Nc2cccc3cccc(c23)N1 53.9%
Cc1[nH][nH]c(=O)c1C(c1ccc(-c2ccc(Cl)cc2)o1)c1c(C)[nH][nH]c1=O 66.7%
Cc1nc2ccccc2c(=O)n1/N=C/c1ccc(O)c(O)c1O 81.7%
O=C1C2C3C=CC(C3)C2C(=O)N1CNc1ccc(O)cc1 (stereo unspecified) 92.9%
Oc1ccc(C2Nc3cccc4cccc(c34)N2)c(O)c1 86.1%
O=C1CC(N2CCOCC2)=NN1c1ccc([N+](=O)[O-])cc1 51.4%
Cc1ccc(S(=O)(=O)c2cc3c(=O)n4ccccc4nc3n(Cc3ccco3)c2=N)cc1C 45.2%
O=C(CCc1ccccc1)NNc1cc(N2CCCCC2)nc(N2CCCCC2)n1 50%
CC1=NN(c2ccccc2)C(=O)/C1=C/c1ccc(Cl)cc1 58.2%
Nc1nc(-c2ccco2)c(-c2ccco2)s1 55.9%
Cc1c(N2C(=O)c3ccc4c5c(ccc(c35)C2=O)CC4)c(=O)n(-c2ccccc2)n1C 93.9%
O=C(O)CSc1cc(C(=O)c2ccccc2O)cn2c(=O)c3c(-c4ccccc4)csc3nc12 99.2%
COc1ccc2nc3ccccc3nc2c1N 66.5%
CCOc1ccccc1CNc1ccc(O)cc1 45.3%
O=C(O)CN1C(=O)/C(=C\c2cc([N+](=O)[O-])ccc2OCc2ccccc2Cl)SC1=S 63%
Cc1cc(/C=C2\SC(=S)NC2=O)c(C)[nH]1 65.4%
NN1C(=O)/C(=C\c2ccco2)SC1=S 56%
O=C1Nc2ccc(C(F)(F)F)cc2N2CCCC12 (stereo unspecified) 46.5%
CC(=O)NC1C(=O)N(CCN2CCOCC2)c2ccc(Br)cc21 (stereo unspecified) 99%
O=C(N/N=C/c1ccccc1)c1ccc(CN2C(=O)c3cccc4cccc2c34)cc1 51.5%
COc1ccc(OC)c2c1C(=O)c1ccccc1C2=O 44%
CN1CCc2cc3c(c4c2[C@H]1[C@H](O)c1ccccc1-4)OCO3 74%
O=[N+]([O-])c1ccc(-c2ccc(C=Nc3cccc4ccccc34)o2)cc1 58.3%
CCOc1ccc2c(c1)C(NC(C)=O)C(=O)N2CCN1CCOCC1 (stereo unspecified) 95.9%
Clc1ccc(C2=CSC3=Nc4cccc5cccc(c45)N23)cc1 101%
Cc1c(N=C2C=CC(=O)c3ccccc32)c(=O)n(-c2ccccc2)n1C 102%
O=C1C(=O)c2ccccc2C(O)=C1CCCCl 102%
CSc1nnc(SCc2nc3sc(C(=O)O)c(C)c3c(=O)[nH]2)s1 89.8%

inhibition, inactive:
Cc1ccc(Cn2nnnc2CN2CCC(NC(=O)C(C)(C)C)CC2)cc1 -8.9%
COc1ccc(N2C3=C(CC4=C2CCCC4=O)C(=O)CCC3)cc1 19.3%
Cc1cc2c(NC(=O)Nc3ccc(F)cc3)cccc2nn1 10.5%
CCOC(=O)C1CC(=O)c2cc(OC)c(OC)cc2C1 (stereo unspecified) 12.9%
COC(=O)c1c(C)oc(C)c1S(=O)(=O)NC(C)(C)C 15%
O=C(O)/C=C\c1cn(-c2ccccc2)nc1-c1cc2ccccc2o1 27.9%
COc1ccc2c(c1)Cc1sc(NC(=O)c3ccccc3)nc1-2 34.5%
O=C(NCc1ccccc1)Nc1cccn(Cc2ccc(Cl)cc2)c1=O -10.4%
Oc1ccc2ccccc2c1C=NCc1ccccc1 38.6%
CCCCN1Cc2c(nc3cc(-c4ccco4)[nH]n3c2=O)C1=O 4.3%
Cc1cc(C)cc(NC(=S)Nc2cccc3cnccc23)c1 31.7%
Cc1nnc(N/N=C\c2ccc(-c3ccccc3[N+](=O)[O-])o2)n1N -4.6%
Cc1cccn2cc(-c3ccc(S(=O)(=O)N4CCOCC4)cc3)nc12 -6.1%
Cc1cccc(S(=O)(=O)C(C#N)c2nc3ccccc3nc2N2CC(C)OC(C)C2)c1 (stereo unspecified) 3.9%
Oc1ccc2ccccc2c1C=Nc1ccc(Cl)cn1 26.1%
Clc1ccc(-c2nnc3c4ccccc4nc(N4CCOCC4)n23)cc1Cl 4%
COc1ccccc1NC(=O)CSc1ccc2nnc(-c3ccccn3)n2n1 14.2%
CCOC(=O)c1sc(NC(=O)c2cccc(S(=O)(=O)N3CCc4ccccc43)c2)c(C#N)c1C 33.4%
O=C(O)/C=C/C(=O)Nc1ccc2c(c1)NC(=O)CO2 13.1%
O=c1c(-c2ccccc2)coc2c(CN3CCCC3)c(O)ccc12 -8%
Cc1cc[n+](-c2[nH]c(=O)sc2/C=N/N=C(\[O-])c2ccncc2)cc1 -9.7%
CN(C)CCNS(=O)(=O)c1ccc2c3c(cccc13)C(=O)N2 15.4%
COc1ccccc1/C=N/NC(=O)c1ccc(CN2C(=O)c3cccc4cccc2c34)cc1 -17.1%
NC(N)=NS(=O)(=O)c1ccc(NC(=S)NC(=O)/C=C/c2ccco2)cc1 34.2%
Cc1cc(-c2csc(N)n2)c(C)n1Cc1ccco1 21.9%
COc1cccc(Cn2cccc(NC(=O)NC3CCCCC3)c2=O)c1 25.8%
COc1cccc(-c2[nH]nc3c2C(c2ccsc2)C(C#N)=C(N)O3)c1 (stereo unspecified) 24.1%
O=C(Nc1ccc2nsnc2c1)N1CCCCC1 2.3%
Oc1ccc(N=Cc2ccc(OCc3ccccc3)cc2)cc1 25.2%
Nc1ccccc1NC1=CC(=O)CC(c2ccco2)C1 (stereo unspecified) 18.4%
CCc1ccc2c(c1)c1nc(C)sc1n2CC 20.9%
NS(=O)(=O)c1cnccc1Nc1ccc(Cl)cc1 -32.2%
N#Cc1cc2ccc(N3CCOCC3)cc2cc1C#N -11.7%
O=C(Cc1cccc2ccccc12)NN1C(=O)/C(=C\c2cccnc2)SC1=S 29.3%
N#Cc1c(N)n(CCNC(=O)c2ccccc2)c2nc3ccccc3nc12 29.4%
Cc1cc(NC(=O)CSc2nnc(Nc3ccccc3C)s2)no1 25.7%
COc1ccc(NC(=O)N2c3ccc(OC)cc3C(C)=CC2(C)C)cc1 28.1%
Cc1cccc(/C=N/NC(=O)C(C)Nc2cccc3ccccc23)n1 (stereo unspecified) -0.7%
COn1c(C)c(C)c2c3nonc3ccc21 19.1%
O=C(NCc1ccccc1)Nc1cccn(Cc2ccccc2Cl)c1=O 20.8%
O=C(NCc1ccccc1)Nc1cccn(Cc2c(F)cccc2Cl)c1=O -15.7%
CN(c1ccccc1)c1cc(=O)[nH]c(=O)[nH]1 11.4%
N#Cc1c(-c2ccco2)cc(-c2cccnc2)nc1N 26.7%
C=CCN1C(=O)N(CC=C)c2cccc3cccc1c23 -10.4%
Cc1oc2c(c1C(=O)N1CCC(C)CC1)C(=O)c1ccccc1C2=O 29.2%
CC1CCN(Cc2cc(=O)oc3cc(O)c(Cl)cc23)CC1 -10.6%
CCOc1ccc(/C=N/NC(=O)c2cc(-c3ccco3)nc3ccccc23)cc1 -1.6%
CCC(=O)c1ccccc1OCCSc1nc(C)cc(=O)[nH]1 10.6%
CC(=O)c1ccc2cccc3c2c1N=CN3C 13.7%
CCCCN(C)S(=O)(=O)c1cc(Br)cc2c1N(C(=O)C1CC1)CC2 -3.7%
CCOc1cc2c(C#N)c(N3CCNCC3)nc(N)c2c(N)n1 18.3%
Cc1cc2n(n1)SC(Nc1cccc3ccccc13)N2 (stereo unspecified) 14%
O=C1CC(CC(=O)N/N=C/c2ccccc2[N+](=O)[O-])=NN1 26.8%
COC(=O)C1C(O)=C(C(C)=Nc2cccc3ccccc23)C(=O)CC1(C)C (stereo unspecified) -0.8%
Cc1nc2ccc(NC(=O)NCc3ccco3)cc2s1 -8.1%
Cn1c(C(=O)N2COCC2(C)C)cc2c(=O)n3ccccc3nc21 -16.1%
CC(C)c1ccccc1NC(=O)COc1ccc(C(=O)NCCc2ccccc2)cc1 26.7%
COc1ccccc1/C=C/CN1CCN(c2ccccc2)CC1 29.6%
O=C1S/C(=C\C=C\c2ccco2)C(=O)N1c1ccc(O)cc1 40.4%
S=c1[nH]nc(-c2cc(-c3ccccc3)n[nH]2)n1/N=C/c1ccc(Cl)c(Cl)c1 12.5%
CN(C)/C=N/c1nc2nccc(-c3ccc(F)cc3)n2n1 1.6%
Cc1cccc(-c2n[nH]c(=S)n2/N=C/C=C/c2ccco2)c1 37.5%
Cc1cc(C)cc(NC(=S)Nc2cccc3ccccc23)c1 4%
